# ATXN2 expr inh: Primary qHTS for Inhibitors of ATXN expression; HEK-293 ATXN2-luciferase reporter, luminescence, 24 h; Potency, µM (highest dose often 57 µM), for the others: at the highest dose activity change, negative = inhibition, usual class: inhibitors; actives 0.72% (n = 360,000); AID 1745845, 2022; further: on the % scale 0 is the no-effect control and ±100 the full control effect; nearly all actives have a fitted effect of over 55% in size
#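 qHTS (up to 57 uM final) was run with 24 h compound exposure of reporter cells at 37 °C. Each well was multiplexed: SteadyGlo luminescence measured ATXN2-luciferase expression after a fluorogenic Gly-Phe-AFC viability readout (25 uM final).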
# S2 tox: Viability Counterscreen for Primary qHTS for Inhibitors of ATXN expression. S2 cells (HEK-293 line with an ATXN2-luciferase reporter) viability, CellTiter-Fluor protease fluorescence, 24 h. actives 0.49% (n = 400,000). AID 651635, 2014. Potency, µM (highest dose often 56.7 µM), usual class: cytotoxic; further: nearly all actives have a fitted effect of over 40% in size
# RORgamma inh: qHTS for inhibitors of ROR gamma transcriptional activity | Potency, µM (titrated, usually from 53.6 µM), for inactives: at the top dose activity change, negative = inhibition, most hits filed as inhibitors | actives 5.4% (n = 310,000) | AID 2551, 2010 | Nuclear receptor ROR-gamma (Mus musculus), P51450 | Drosophila S2 Gal4-RORgamma UAS-luciferase reporter, 20 h; further: on the % scale 0 is the no-effect control and ±100 the full control effect; nearly all actives have a fitted effect of over 60% in size
# Target sequence (P51450 whole entry, looked up, the tested form may be a part): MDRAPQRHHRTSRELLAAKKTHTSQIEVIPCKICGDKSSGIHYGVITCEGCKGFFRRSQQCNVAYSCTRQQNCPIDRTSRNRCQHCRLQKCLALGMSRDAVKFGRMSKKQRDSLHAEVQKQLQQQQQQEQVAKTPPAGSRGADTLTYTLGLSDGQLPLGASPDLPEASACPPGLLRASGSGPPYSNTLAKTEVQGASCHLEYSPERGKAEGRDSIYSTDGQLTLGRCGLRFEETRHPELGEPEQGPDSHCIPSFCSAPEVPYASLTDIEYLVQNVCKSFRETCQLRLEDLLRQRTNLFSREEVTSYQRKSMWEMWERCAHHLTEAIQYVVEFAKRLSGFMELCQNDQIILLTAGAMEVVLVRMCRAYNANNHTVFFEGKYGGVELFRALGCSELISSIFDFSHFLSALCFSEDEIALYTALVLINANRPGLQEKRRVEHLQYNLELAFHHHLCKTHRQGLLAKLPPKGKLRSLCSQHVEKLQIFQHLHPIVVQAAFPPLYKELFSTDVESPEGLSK
#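 Using a luciferase readout, inhibitors were identified by reduced reporter activity in Drosophila cells coexpressing a copper-inducible Gal4–ROR gamma fusion and UAS-driven Photinus luciferase, incubated 20 hr after 700 uM copper sulfate.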
# HepG2 viability: qHTS for Inhibitors of TGF-b: Cytotox Counterscreen; HepG2 CAGA-GFP viability, ATP luminescence, 18 h; Potency, µM (series often up to 46.1 µM), inactives show at the highest dose activity change, negative = cytotoxicity, most hits filed as cytotoxic; actives 0.76% (n = 410,000); AID 588856, 2011
#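 CellTiter-Glo luminescence gave cytotoxicity after 18 hours at 37 degrees C. The cells were HepG2 CAGA-GFP in 1% FBS DMEM, stimulated with 500 pg/mL TGF-beta after compound addition. %Activity was normalised to no-cell wells (complete cell-killing) and DMSO (no toxicity), and curves were fitted and classified.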
# TGFb inhibitor: qHTS for Inhibitors of TGF-b. HepG2 CAGA-GFP TGF-b/SMAD3 reporter, GFP fluorescence, 18 h; TGF-beta stimulated, 500 pg/mL final. Potency, µM (titrated, usually from 46.1 µM), inactives show at the highest dose activity, negative = inhibition, actives largely listed as inhibitors. actives 1.2% (n = 410,000); further: on the % scale 0 is the no-effect control and ±100 the full control effect; nearly all actives have a fitted effect of over 65% in size
#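 HEPG2 CAGA-GFP, 1000 cells/well; 2 h settle, 37 C; cpd via pin tool; TGF-b 500 pg/mL final; 18 h, 37 C; GFP imaging ex488/em500-530; %Activity normalised to -TGF-b and +DMSO controls; CRC fit, curve class.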
# VP16 counter: VP16 counterscreen qHTS for inhibitors of ROR gamma transcriptional activity | Drosophila S2 Gal4-VP16 UAS-luciferase, luminescence, 20 h | Potency, µM (top dose mostly 53.6 µM), for the others: at the top dose activity, negative = inhibition, usual class: inhibitors | actives 3.5% (n = 310,000);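 further: Gal4-VP16 expression switched on by copper sulfate through the metallothionein promoter; on the % scale 0 is the no-effect control and ±100 the full control effect; nearly all actives have a fitted effect of over 50% in size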
# Numbers without * were called inactive; i = inactive; ? = inconclusive; · = no result shown; [ ] = remark or other dose. An excerpt weighted towards active compounds, which were near 6.1% of everything screened. The call rests on the fitted dose curve; in most records, active means well fitted curve in the direction sought with a large enough effect; inconclusive means small, poorly fitted or top-dose-only effect, or another doubt; inactive means no such curve, though single readings can be large; an effect the other way counts as inactive or inconclusive. Potency means the concentration at half of the fitted maximal effect.
SMILES,ATXN2 expr inh,S2 tox,RORgamma inh,HepG2 viability,TGFb inhibitor,VP16 counter
CCc1c(C(=O)N/N=C/c2cccs2)nnn1-c1nonc1N,-7%,i,13µM*,-13%,10%,?
CCOC(=O)c1ccc(N=c2sc(C(=O)OC)cc(=O)n2CCCN2CCOCC2)cc1,?,?,?,-45%,?,-21%
Cc1cc(C)cc(NC(=S)NC(=O)C2CC2)c1,11%,i,7.1µM*,-26%,-29%,6.3µM*
Cc1ccc(NC(=O)CSc2nc(-c3ccco3)cc(C(F)(F)F)n2)cc1,-12%,i,·,-17%,-7%,·
FC(F)(F)c1ccncc1-c1nnnn1-c1ccc(Cl)cc1,-21%,i,13%,-29%,-5%,-8%
Cc1ccc2nc(C(C)O)[nH]c2c1 (configuration not stated),7%,i,27%,0%,0%,-4%
O=C(C=Cc1ccccc1Cl)c1ccccc1,24%,i,·,-17%,-3%,·
Cc1ccc(/C=C2\SC(=S)N(CCCC(=O)NNC(=O)c3ccccc3O)C2=O)cc1,·,i,1.6µM*,-14%,5%,2.8µM*
Cc1[nH]n(-c2ccc(Br)cc2)c(=O)c1/C=N/NC(=O)c1ccccc1,·,i,0.28µM*,-42%,3.5µM*,0.13µM*
CCCCN(CCCC)C(=S)N/N=C/c1c(C)[nH]n(-c2ccccc2)c1=O,?,i,1.6µM*,-21%,?,5µM*
CCOC(=O)N/N=C/c1cn(CCCOc2ccc(C)cc2)c2ccccc12,13%,·,1.4µM*,-22%,-27%,1.8µM*
Cc1cccc(NC(=S)NC(=O)Cc2ccccc2)c1C,-1%,i,4µM*,-12%,-12%,4.5µM*
O=C(NCC1CCCO1)C(=O)N/N=C/c1cc(Cl)ccc1O (configuration not stated),-17%,i,13µM*,8%,?,?
O=C(CSc1nc(-c2ccco2)cc(C(F)(F)F)n1)Nc1ccc(C(=O)N2CCCCC2)cc1,-7%,i,?,2%,-14%,4.5µM*
c1ccn2cc(-c3ccc4c(c3)OCCO4)nc2c1,·,i,3.5µM*,-82%,0%,?
O=C(N/N=C/c1ccc(Br)cc1)c1ccc(F)cc1,19%,i,?,-11%,-6%,?
c1ccc2[nH]c(NN=C3CCCCCC3)nc2c1,75%,i,11µM*,-15%,-1%,?
CC[N+](C)(C)CC/C=C1/c2ccccc2Sc2ccc(Cl)cc21,-22%,i,9%,15%,8%,-2%
CCCCCCCCCCC[N+](C)(C)CC/C=C1/c2ccccc2Sc2ccc(Cl)cc21,·,11µM*,17%,20µM*,?,-7%
COc1cc(NC(=O)C(c2ccccc2)c2ccccc2)c(C(=O)O)cc1OC,·,i,28%,25%,25%,2%
COc1ccc(NC2=NCC(Cc3ccc(Br)cc3)S2)cc1 (configuration not stated),?,?,?,-40%,?,3.5µM*
CC1CCN(c2nc3ccccc3nc2C(F)(F)F)CC1,13%,i,·,3%,-23%,·
Cc1nnc(SCc2nc3ccccc3[nH]2)s1,15%,i,9%,-68%,5%,10%
CN(Cc1ccon1)C(=O)c1cnn(-c2ncc3c(n2)-c2ccccc2CCC3)c1C1CC1,·,i,·,·,·,·
C(=C\c1nc(-c2cccnc2)no1)/c1ccccc1,44%,i,4.5µM*,-26%,-9%,?
SMILES,ATXN2 expr inh,S2 tox,RORgamma inh,HepG2 viability,TGFb inhibitor,VP16 counter
Cc1cc(=O)c2ccc3ccccc3c2[nH]1,-16%,i,-11%,-3%,-15%,-2%
Cc1cccc(NC(=O)C(=O)NNC(=O)c2ccc(C(C)(C)C)cc2)c1,14%,i,?,-3%,-1%,10µM*
O=C(NCCc1ccc(Cl)cc1)c1ccc(CS(=O)(=O)Cc2ccccc2F)o1,?,20µM*,·,1%,-28%,·
c1ccc2oc(-c3ccn[nH]3)cc2c1,41%,i,-34%,-21%,-19%,-16%
COc1ccc(/C=C/C(=O)NC(=S)NCC2CCCO2)cc1 (configuration not stated),3%,i,1µM*,18%,-3%,-3%
CCOc1ccc(NC(=O)c2c(C)oc3nc(C)nc(N4CCOCC4)c23)cc1,·,·,·,-11%,0%,·
CC(C)C[C@H](NC(=O)c1ccc(NCc2cnc[nH]2)cc1-c1cccc2ccccc12)C(=O)O,·,·,5%,·,·,0%
CCC1CN2CCC1CC2[C@@H](NC(=S)Nc1cc(C(F)(F)F)cc(C(F)(F)F)c1)c1cccc2ccc(OC)cc12 (some centres not stated),·,·,-42%,·,·,13%
C/C(Cl)=C\Cn1c(O)c(N=NC(N)=S)c2cc(Br)ccc21,?,?,3.2µM*,-65%,?,3.2µM*
CN(Cc1ccc(OC(F)F)cc1)C(=O)c1cccc(S(=O)(=O)N2CCN(Cc3ccccc3)CC2)c1,?,i,·,-4%,10µM*,·
N/C(=N\N=C/c1ccc(Br)cc1)N/N=C\c1ccc(Br)cc1,-3%,i,-27%,11µM*,?,-7%
Cc1ccc(NC(=S)Nc2ccc3[nH]c(=O)[nH]c3c2)cc1C,0%,i,11µM*,-3%,?,?
O=C(NC(=S)N1CCN(c2ccc(C(F)(F)F)cc2[N+](=O)[O-])CC1)c1cccs1,?,·,0.11µM*,-8%,?,?
COC(=O)/C=C1\S/C(=N/NC(=O)c2ccc(OC)cc2)NC1=O,10%,i,-26%,-47%,?,-8%
COC(=O)Cc1ccc2sc(-c3ccccc3)nc2c1,62%,i,?,-17%,?,16µM*
CC1CCCN(CCC(=O)c2ccc(Br)cc2)C1 (configuration not stated),2%,i,?,-33%,?,20µM*
Cc1ccc(N2CCN(c3ccc(NC(=O)CCC(=O)O)cc3)CC2)cc1,1%,i,-1%,0%,16%,-17%
